# Sampled rows, rich in hits. Any-hit rate of the full collection: about 6.9%.
# Vif-A3G inh – qHTS for Inhibitors of Vif-A3G Interactions: qHTS; HeLa A3G-eYFP + Vif (tagged APOBEC3G with the HIV-1 protein that degrades it), YFP fluorescence, overnight; 0.076% of 410,000 active; DNA dC->dU-editing enzyme APOBEC-3G (Homo sapiens), Q9HC16; Potency, µM (top dose mostly 46.1 µM), usual class: inhibitors; AID 602310, 2012; further: nearly all actives have a fitted effect of over 60% in size
# Target sequence (Q9HC16 whole entry, looked up): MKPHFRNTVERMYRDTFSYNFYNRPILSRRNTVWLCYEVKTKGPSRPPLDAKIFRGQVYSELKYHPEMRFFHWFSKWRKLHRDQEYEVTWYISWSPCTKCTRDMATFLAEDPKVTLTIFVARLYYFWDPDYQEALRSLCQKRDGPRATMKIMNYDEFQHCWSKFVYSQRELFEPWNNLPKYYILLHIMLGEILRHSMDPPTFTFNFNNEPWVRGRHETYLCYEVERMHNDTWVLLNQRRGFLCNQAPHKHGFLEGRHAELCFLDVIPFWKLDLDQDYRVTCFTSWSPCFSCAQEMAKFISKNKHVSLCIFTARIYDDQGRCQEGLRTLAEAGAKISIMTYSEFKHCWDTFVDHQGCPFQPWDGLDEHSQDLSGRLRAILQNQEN
#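 HeLa cells stably expressing Vif and C-terminally eYFP-tagged A3G, seeded overnight at 37 deg C, then exposed to compound by pintool overnight at 37 deg C. Rise in yellow fluorescence (Ex 488/Em 500-530, Acumen) marks blocked Vif-driven A3G degradation.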
# IL-1B inflam inh – qHTS for Inhibitors of Inflammasome Signaling: IL-1-beta AlphaLISA Primary Screen. activity change, % at 57.5 µM. 4.7% of 360,000 active. AID 743279, 2014. THP-1 LPS/ATP IL-1B secretion, AlphaLISA, 16 h; hits give low values; in the data active means activity change below about -50%; inconclusive means mostly about -30% to -49%
#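 THP-1 cells pretreated 1 hr with compounds (up to 57.5 uM final), then stimulated with LPS (250 ng/mL final) plus ATP (1.25 mM final); secreted IL-1B measured by AlphaLISA after 16 hr, decreased signal indicating inhibition.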
# Giardia killer – Small Molecules that selectively kill Giardia lamblia: qHTS; activity change, % at 7.66 µM, hits read low; 0.15% of 340,000 active; Giardia lamblia trophozoite viability; in the data active means activity change below about -80%; inconclusive means between about -30% and that limit;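 further: parasites exposed to compound for two days anaerobically before the ATP read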
#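 Giardia lamblia trophozoites (100 cells/well) were incubated with compounds for 48 h at 37 deg C under anaerobic conditions. Viability was read as ATP content by one-step luminescence after 15-30 min at room temperature.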
# Vif-A3F inh – qHTS for Inhibitors of Vif-A3F Interactions: qHTS. HeLa A3F-eYFP + Vif (tagged APOBEC3F with the HIV-1 protein that degrades it), YFP fluorescence increase. AID 602313, 2012. Potency, µM (titrated, usually from 46.1 µM). 0.2% of 390,000 active; further: nearly all actives have a fitted effect of over 65% in size
#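 Fluorescence increase (Ex 488/Em 500-530) after overnight compound treatment at 37 deg C flags inhibition of Vif-driven A3F-eYFP loss in stable HeLa A3F-eYFP/Vif cells seeded overnight beforehand.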
# MCF10A rereplic – A quantitative high throughput screen for small molecules that induce DNA re-replication in MCF 10a normal breast cells. Potency, µM (doses to about 46.1 µM), actives largely listed as activators. MCF 10A DNA re-replication, Hoechst nuclear intensity, 48 h. 2.9% of 350,000 active. AID 624296, 2012; further: nearly all actives have a fitted effect of over 50% in size
# SW480 rerep – A quantitative high throughput screen for small molecules that induce DNA re-replication in SW480 colon adenocarcinoma cells; SW480 DNA re-replication, Hoechst DNA content imaging, 48 h; AID 624297, 2012; Potency, µM (doses to about 46.1 µM), most hits filed as activators; 1.8% of 340,000 active; further: nearly all actives have a fitted effect of over 55% in size
#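 Image-based read-out: total Hoechst fluorescence of nuclei (405 nm excitation, 500-530 nm emission), with hits raising the fraction of high-intensity nuclei. SW480 colon cells incubated 48 hr with compounds at 37 C.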
# Numbers stand for hits; - = inactive; ? = inconclusive; . = no result given. Unless noted, the call rests on the fitted dose curve; in most records, active means well fitted curve in the direction sought with a large enough effect; inconclusive means small, poorly fitted or top-dose-only effect, or another doubt; inactive means no such curve, though single readings can be large; an effect the other way counts as inactive or inconclusive.
SMILES,Vif-A3G inh,IL-1B inflam inh,Giardia killer,Vif-A3F inh,MCF10A rereplic,SW480 rerep
Clc1ccc(-c2nc(N3CCCCC3)nc3ccccc23)cc1,-,?,-,-,7.9µM,13µM
CN(C)c1ccc(CNCCC(Cc2ccccc2)c2ccco2)cc1 (centres undefined),-,-99.4,-,-,?,?
Cc1ccc(CN2CCSc3ccc(C(=O)NCCCN4CCOCC4)cc32)cc1,-,-51,-,-,?,-
O=C(N/N=C/c1ccc2c(c1)OCO2)c1ccc(COCC(F)(F)C(F)F)cc1,-,-,-,-,?,6.5µM
COc1ccc(/C=C/CN2CCC(Oc3ccc(C(=O)N4CCCCC4)cc3)CC2)cc1,-,-,-,-,-,?
O=C1/C(=C/c2ccco2)CCC1C1CCCC1 (centres undefined),-,-,-,-,-,-
O=C(CSc1nnc(Cn2nnc3ccccc32)o1)N(Cc1ccc(Cl)cc1)c1ccccc1,-,-52,-,-,-,-
Cc1cc(C)c2c(n1)nn1c(C)c(CCC(=O)NCc3ccccc3Cl)c(C)nc21,-,.,.,-,.,.
COc1ccc(CCNc2c(N)n(Cc3ccccc3)c(=O)[nH]c2=O)cc1OC,-,-55,-,-,-,-
CC(=O)c1sc2nsc(SCCN3CCOCC3)c2c1N,-,.,-,-,-,?
Cc1ccc(NC(=O)c2ccc(N3CCOCC3)c([N+](=O)[O-])c2)cc1S(=O)(=O)N1CCOCC1,-,-78,-,-,-,-
CCCCC(CC)CNC(=O)CCCn1c(=O)[nH]c2ccsc2c1=O (centres undefined),-,.,.,-,.,.
C[C@H]1CN([C@@H](C)CO)C(=O)Cc2cc(NC(=O)Cc3cn(C)c4ccccc34)ccc2O[C@@H]1CN(C)S(=O)(=O)c1cn(C)cn1,-,-,-,-,-,3.7µM
CC(=O)c1cccc(S(=O)(=O)NCCc2csc3nc(-c4ccc(F)cc4)nn23)c1,-,.,.,-,.,.
Nc1ncnc2c1ncn2C1OC(CO)C(O)C1O (centres undefined),-,-,-,-,-,-
O=C(Cn1cc(S(=O)(=O)Cc2cccc(Cl)c2)c2ccccc21)Nc1ccccc1C(F)(F)F,-,.,.,-,.,.
CCC(Sc1nc2cc3c(cc2c(=O)n1CCCCCC(=O)NCc1ccc2c(c1)OCO2)OCO3)C(=O)NCCCOC (centres undefined),-,.,.,-,.,.
O=[N+]([O-])c1ccccc1CSc1ccccn1,-,-63,-,-,-,-
Cc1ccccc1OCCOC(=O)c1c(-c2ccccc2)noc1C,?,-,-,-,?,9.2µM
COC(=O)c1cc(S(=O)(=O)n2nc(C)c(Br)c2C)c(Cl)cc1Cl,-,-85,-,-,?,-
O=C(N/N=C\c1ccc(-c2ccc([N+](=O)[O-])cc2)o1)C1COc2ccccc2O1 (centres undefined),-,-,-,-,20.6µM,-
CCc1nnc(NC(=O)c2nc(S(=O)(=O)Cc3ccccc3)ncc2Cl)s1,-,-100.5,-,-,0.82µM,?
CCCCCNC(=O)c1cn(CC)c2cc(N3CCN(C)CC3)c(F)cc2c1=O,-,-85,-,-,?,?
CC(C)(C)c1cc(OC(=O)c2ccncc2)ccc1O,-,-,-,-,-,-
N#CCC(=O)N/N=C/c1ccc(N2N=C(c3ccccc3)CC2c2ccccc2)cc1 (centres undefined),?,-,-,6.31µM,-,?
SMILES,Vif-A3G inh,IL-1B inflam inh,Giardia killer,Vif-A3F inh,MCF10A rereplic,SW480 rerep
Cc1ccc(NC(=O)c2nnn(-c3cccc(C(F)(F)F)c3)c2N)cc1,-,-,-,-,-,-
COC(=O)CN1C(=O)CSc2ccc(S(=O)(=O)Nc3ccc(C(C)=O)cc3)cc21,-,.,.,-,.,.
COc1ccc(S(=O)(=O)C(C#N)c2nc3ccccc3nc2N2CCCC(C)C2)cc1 (centres undefined),-,-,-,-,11.6µM,-
CC(=O)Nc1sc2c(c1-c1nc3ccccc3s1)CN(C(C)C)CC2,12.6µM,.,-,10µM,?,2.59µM
COc1ccc(C)cc1S(=O)(=O)N(C)CC(=O)N1CCCC1,-,-,-,-,-,2.3µM
O=C1CSC(=NC2CCCCC2)N1,-,-95.6,-,.,-,-
O=C(N/N=C/c1ccc(F)cc1)c1cc(-c2ccc3c(c2)OCO3)n[nH]1,-,-,-,-,29µM,-
COC(=O)c1cc2occc2n1Cc1nc(-c2ccccc2)oc1C,-,.,.,-,.,.
CCOc1ccc2nc(N3CCCC(C(=O)Nc4ccc(Br)c(C)c4)C3)sc2c1 (centres undefined),-,.,.,-,.,.
CCN1CCc2c(sc(NC(=O)c3ccc(S(=O)(=O)N4CCCC(C)C4)cc3)c2C(=O)OC)C1 (centres undefined),-,.,.,?,.,.
CSc1ccc(S(=O)(=O)NCC(=O)OC2CCOC2=O)cc1[N+](=O)[O-] (centres undefined),-,-68,-,-,-,-
Cc1[nH]c2ccccc2c1/C=C/c1nc2ccccc2c(=O)n1-c1ccc([N+](=O)[O-])cc1,-,-,-,-,-,-
O=C(Nc1ccc(N2CCOCC2)cc1)c1cc2c(s1)CCCC2,-,-79,-,-,?,-
Cc1cc(N2CCOCC2)nc2ccc(NC(=S)NC(C)C)cc12,-,-,-,-,23.1µM,-
Clc1cc(Br)ccc1OCCCNCc1ccccc1,-,-100.6,-,-,?,?
O=C(CCN1C(=O)/C(=C/c2ccc(F)cc2)SC1=S)N[C@@H](CO)Cc1ccccc1,-,-52,-,-,-,-
Cc1[nH]n(-c2cccc3ccccc23)c(=O)c1/C=N/NC(=O)c1cccc([N+](=O)[O-])c1,-,-,-,-,?,?
COc1cc(-c2c(C#N)c(N)nc3c2CCCC3)ccc1O,-,-,-,-,-,-
CN1CCN(CCCNC(=O)c2ccc3c(c2)N(Cc2ccccc2)CCS3)CC1,-,-,-,-,-,-
CCOc1ccc(-c2cc3c(=O)n(Cc4nc(-c5ccc(OC)cc5OC)oc4C)ccn3n2)cc1Cl,-,.,.,-,.,.
Cc1ccc(CN2C(=O)C(Cc3ccccc3)Nc3ncnc(N4CCN(c5ccccc5)CC4)c32)cc1 (centres undefined),-,-,-,-,-,-
CCOC(=O)C(=Cc1ccc(N(C)C)cc1)C(=O)c1ccccc1,-,-75,.,.,.,.
c1ccc(C2=Nn3c(nnc3-c3cccs3)SC2)cc1,-,.,-,-,-,-
CC(=O)Nc1cccc(C(=O)OCC(=O)NC(=O)C2CCCCC2)c1,-,.,-,.,.,.
Cn1nccc1NS(=O)(=O)c1ccc(NC(=O)C(F)(F)F)cc1,-,.,-,-,-,2.9µM
COc1ccc(-c2c(C#N)c(N)nc(Sc3ccc(Cl)cc3)c2C#N)cc1,?,.,-,?,?,?

# Screens from PubChem BioAssay.
